ST2 IL33 inh = inhibitors of human ST2 (IL1RL1) binding to IL-33, primary screen, biochemical, AlphaLISA. Interleukin-1 receptor-like 1 (Homo sapiens), Q01638. AlphaLISA ST2-Fc/biotin-IL-33 interaction, 1 h. inhibition, % for hits at 17 µM. actives 2.3% (n = 78,000); in the data active = inhibition above about 30%
Target sequence (Q01638 whole entry, looked up): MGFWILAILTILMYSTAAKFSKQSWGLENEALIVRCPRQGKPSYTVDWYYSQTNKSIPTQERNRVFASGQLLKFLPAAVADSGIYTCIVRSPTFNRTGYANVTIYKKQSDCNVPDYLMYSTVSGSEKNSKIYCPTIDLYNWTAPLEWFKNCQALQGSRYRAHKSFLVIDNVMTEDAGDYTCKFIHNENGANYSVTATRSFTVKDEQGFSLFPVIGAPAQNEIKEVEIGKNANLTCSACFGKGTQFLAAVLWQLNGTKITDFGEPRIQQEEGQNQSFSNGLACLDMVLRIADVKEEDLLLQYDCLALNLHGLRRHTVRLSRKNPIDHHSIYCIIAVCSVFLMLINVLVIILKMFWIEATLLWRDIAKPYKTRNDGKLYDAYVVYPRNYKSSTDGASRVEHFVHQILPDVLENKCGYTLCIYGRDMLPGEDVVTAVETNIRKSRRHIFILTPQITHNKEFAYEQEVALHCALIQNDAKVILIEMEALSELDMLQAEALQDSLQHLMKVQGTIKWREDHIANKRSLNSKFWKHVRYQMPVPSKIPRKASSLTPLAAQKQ
The depositor's hits bear a star; i = inactive; ! = a repeat was not active. This is one part of a sample in which hits are shown more often than they occur.

SMILES	ST2 IL33 inh
CC(C)Cc1noc(C2CCCN(Cc3nc(-c4ccco4)no3)C2)n1 (configuration not stated)	i
COc1cc(NC(=S)N[C@H]2CO[C@H]3[C@@H]2OC[C@@H]3n2nnnc2Oc2ccccc2)cc(OC)c1	i
CCN(CCCNC(=O)c1cc2cc3ccc(Cl)cc3nc2o1)c1ccccc1	34%*!
O=C(O)CCC(=O)Nc1ccc(-c2nc3ccccc3[nH]2)cc1	i
O=C(CN(Cc1ccccc1Cl)S(=O)(=O)c1ccc(Cl)cc1)NC1CC1	i
O=S(=O)(c1ccccc1)N(Cc1ccccc1)Cc1ccccc1	i
CCn1c(C2CCN(C(=O)CCCn3cncn3)CC2)nn(C)c1=O	i
Cc1cc(Nc2ccc(N(C)C)cc2)c2cc(Cl)ccc2n1	39%*
COc1ccc(NC(=O)CN2C(=O)C(=O)c3ccccc32)c(OC)c1	i
O=C(O)C1CN(c2ncccn2)CCN1Cc1cnc[nH]1 (configuration not stated)	i
Cc1cccc(-c2nnc(-c3nc(NC(C)C(=O)N4CCCCC4)c4ccccc4n3)o2)c1 (configuration not stated)	i
CCc1nc(NCCN(CC)CC)c(C#N)c2c1CCCC2	i
O=[N+]([O-])c1ccc(-c2nnc(S)n2-c2ccccc2)cc1	i
COc1ccc(N2C(=O)c3ccc(Oc4cccc(N)c4)cc3C2=O)cc1	i
Nc1ncc(C(=O)N2CC(c3cccnc3)C2)c(-c2ccccc2)n1	i
O=c1oc2ccc(Br)cc2cc1-c1nnc(-c2ccccc2Br)o1	i
Cc1nn(-c2ccc(C(C)C)cc2)c(C)c1[C@H]1C=C[C@@H](O)C1	i
COc1cncc(-c2ccc(F)cc2Cl)c1	i
c1cncc(CN2CCN(Cc3ccc4c(c3)OCO4)CC2)c1	i
CC(C(=O)N1CCCc2c1c(=O)oc1ccc(O)cc21)N1CCC(Cc2ccccc2)CC1 (configuration not stated)	i
COc1cc(CN2CCN(c3ccccc3F)CC2)cc([N+](=O)[O-])c1O	i
O=C1S/C(=C/c2ccccc2)C(=O)N1CNc1cccc(F)c1	i
COc1ccc(NC(=O)CSc2ncnc3nc(N(C)C)sc23)cc1Cl	i
Cc1ccc(Cn2c(CNC(=O)c3cccnc3)nc3cccnc32)cc1	i
Cc1ccc(C)c(N2CCN(Cc3ccc(-c4ccccc4[N+](=O)[O-])o3)CC2)c1	38%*
SMILES	ST2 IL33 inh
Cc1nc2c(c(=O)n1C)CCN(C(=O)C1CCOC(C)(C)C1)CC2 (configuration not stated)	31%*
CCOc1ccc(C(=O)Nc2cccc(Cl)c2)cc1Br	i
CCOc1ccc(C2C3=C(CCCC3=O)Nc3nc(SCc4ccccc4F)[nH]c(=O)c32)cc1 (configuration not stated)	i
CC(C)(C)Sc1ccc(SC#N)s1	i
OCCSc1ccc(Cc2ccc(SCCO)cc2)cc1	i
CCOC(=O)C1CCN(C(=O)C2c3ccccc3Oc3ccccc32)CC1	i
COC(=O)c1ccc(NC(=O)CSc2ncnc3sc4c(c23)CCC4)cc1	i
CCC(=O)Oc1ccccc1C1OCC2C(C)C=C(C)C1C2C (configuration not stated)	i
CCOC(=O)c1ccc(Nc2ncnc3c2cnn3-c2ccc(Cl)cc2)cc1	i
COc1ccc(-c2nc3s/c(=C\c4ccc(N(C)C)cc4)c(=O)n3n2)cc1	i
COc1cccc(C2=NN(C(=O)Cc3ccc([N+](=O)[O-])cc3)C(O)(C(F)(F)F)C2)c1 (configuration not stated)	i
COCc1cc(C)nc(SCC(=O)c2ccc(Cl)cc2)c1C#N	30%*!
CC1CC(C)CC(S(=O)(=O)N2CCC(C(=O)O)CC2)C1 (configuration not stated)	i
N#Cc1cccc(NC(=O)N[C@H]2[C@H](O)[C@@H](N3CCCC3)[C@@H]3OC[C@H]2O3)c1	i
COC(=O)C1=C(NC(=O)c2cccc3ccccc23)CCS1	44%*
O=C(Cc1ccc(O)c(Cl)c1)N1CCOC(Cc2cccc(F)c2)C1 (configuration not stated)	i
Cc1cccc(C2=N/C(=C\c3ccc(C)o3)C(=O)O2)c1	53%*
O=C1NN(c2cc(Cl)cc(Cl)c2)C(=O)/C1=C\c1cccn1-c1ccc([N+](=O)[O-])cc1	i
COc1ccc(NS(=O)(=O)c2ccc3c(c2)CCN3C(=O)C2CC2)cc1Cl	i
Cc1cc(C)cc(C(=O)N(c2ccc(F)cc2)C2C=CS(=O)(=O)C2)c1 (configuration not stated)	i
O=C1Nc2ccc(Br)cc2/C1=C/c1ccsc1	39%*
O=C(Nc1ccc(F)cc1)c1cc2cc3ccc(Cl)cc3nc2o1	37%*!
COc1cc(C=O)cc(C=O)c1O	i
Cc1csc2ncc(C(=O)Nc3ccccc3)c(=O)n12	i
O=[N+]([O-])c1ccccc1CN1C[C@H](O)C[C@H]1c1nc(Cc2ccc(F)cc2Cl)no1	i
SMILES	ST2 IL33 inh
O=S(=O)(c1ccc(F)cc1)N1CCN(c2ncnc3scc(-c4ccccc4)c23)CC1	i
COc1ccc(C2SCC(=O)N2c2ccccc2)cc1 (configuration not stated)	i
CCN(CC)CCCNC(=O)CN1C(=O)C2CCCCN2c2ccc(C(=O)N(C)C)cc21 (configuration not stated)	i
O=[N+]([O-])c1ccc(NC(c2ccccn2)c2ccc3cccnc3c2O)cc1 (configuration not stated)	31%*
Cc1nc2c(ccc3nc(NC(=O)c4ccc(C#N)cc4)sc32)s1	35%*
Cc1nn(CC(=O)O)c2c1C1C(C2)C1(C)C (configuration not stated)	i
O=C1NC(=O)/C(=C\c2cccc([N+](=O)[O-])c2)S1	i
Cc1ccc(C(=O)Nc2nc3ccc4sc(C)nc4c3s2)cc1	42%*
O=[N+]([O-])c1ccc(C2Nc3c(cccc3[N+](=O)[O-])C3C=CCC32)cc1 (configuration not stated)	45%*
COc1ccc(S(=O)(=O)N(CC(=O)N(C)C)c2ccc(Cl)cc2)cc1	i
CCO[C@H]1COC[C@@H]1NC(=O)c1occc1C	i
CN(Cc1c(F)ccc(F)c1Cl)CC1CC(=O)N(C2CCCC2)C1 (configuration not stated)	i
O=C1CCc2cc(S(=O)(=O)N3CCN4CCNC(=O)C4C3)ccc2N1 (configuration not stated)	i
O=C1NCCN(Cc2cccc3ccccc23)C1CC(=O)N1CCN(c2cnccn2)CC1 (configuration not stated)	i
Oc1oc(-c2ccc(Cl)cc2)nc1C=Nc1cccc(F)c1	31%*
Cc1c(Cl)cccc1NS(=O)(=O)c1cc(Br)cc2c1N(C(=O)C1CC1)CC2	i
Clc1ccccc1OCCCCN1CCNCC1	i
CC(Oc1ccccc1F)C(=O)Nc1ccc(Br)cc1 (configuration not stated)	i
Cc1ccc(-c2cccc(C(=O)N3CCCC(Nc4ccccc4)C3)c2)o1 (configuration not stated)	i
Cc1ccc(N=C2C(=O)N(CN3CCOCC3)c3ccccc32)cc1	i

Screening data deposited in PubChem BioAssay by Paczesny and Yang Labs, IUPUI and University of Michigan.
